Records with an inconclusive call do not appear. Entries that show only a call come without a potency. The source made the active and inactive calls. Calls come from the whole dose curve.
Potency is the fitted concentration of half-maximal effect.

This assay can be described thus: p53 small molecule agonists, cell-based qHTS assay with rat liver microsomes (AID 1963578). The note with it: HCT-116 p53RE-bla, beta-lactamase ratio, 16 h; series mostly up to 66 µM. The source says: U.S. Tox21 Program National Center for Advancing Translational Sciences [NCATS] Division of Preclinical Innovation [DPI] U.S. Environmental Protection Agency [EPA] National Institutes of Environmental Health Sciences [NIEHS] National Toxicology Program [NTP] U.S. Food and Drug Administration [FDA] Tox21 Assay Overview: p53, a tumor suppressor protein, is activated following cellular insult, including DNA damage and other cellular stresses. The activation of p53 regulates cell fate by inducing DNA repair, cell cycle arrest, apoptosis, or cellular senescence. The activation of p53, therefore, is a good indicator of DNA damage and other cellular stresses. […] The activation of the reporter gene under culture conditions can be detected by fluorescence intensity. This cell line was used to screen the Tox21 10K compound library in the condition of presence of rat liver microsomes and to identify agonists that activate the p53 signaling pathway after in vitro metabolic activation (Ooka et al., Archive of Toxicology 96:1975-1987, 2022).
Tox21 Assay Protocol Summary: The p53RE-bla cells were dispensed at 4,000cells/3ul/well in 1536-well black-clear bottom plates. After the assay plates were incubated at 37 C, 5% CO2 incubator for 5 hours, 23 nL of compounds dissolved in DMSO, positive controls or DMSO only was transferred to the assay plate. Following compound addition, 3 uL of rat liver microsomes (Molecular Toxicology, Boone, NC) at final concentration of 0.5 mg/mL and 1uL of Beta-Nicotinamide adenine dinucleotide 2-phosphate (NADPH) at final concentration of 0.5 mg/mL were transferred to the assay plate. The plates were incubated at 37 C for 16 hours. 1 uL of LiveBLAzer detection mixture was added to each well and the plates were incubated at room temperature in the dark for 2 h.
Background: qHTS replaces the single test concentration by a dilution series.
For the compound `CC(O)C#N` (stereo not given), the Potency entry is “inactive”.

Regarding `Cc1cc(=O)[nH]o1`, the Potency result is “inactive”.

With `CCS(=O)(=O)c1cccnc1S(=O)(=O)NC(=O)Nc1nc(OC)cc(OC)n1`, the Potency entry is “inactive”.

As to `O=C(O)C(F)(F)C(F)(F)C(F)(F)C(F)(F)C(F)(F)C(F)(F)C(F)(F)C(F)(F)C(F)(F)F`, the Potency entry is “inactive”.

With `CC1=NNC(=O)N(/N=C/c2cccnc2)C1`, the Potency result is “inactive”.

As for `O=C(c1ccccc1)C(Cl)Cl`, the Potency entry is “inactive”.

As to `ClC(Br)Br`, the Potency entry was “inactive”.

In the case of `O=C(Cc1ccccc1)OCCc1ccccc1`, the Potency result was “inactive”.

Take `CC(Cc1ccccc1)NCc1ccccc1Cl` (stereo not given): the Potency entry was “inactive”.

With `COC(=O)c1ccccc1S(=O)(=O)NC(=O)Nc1nc(C)nc(OC)n1`, the Potency result was “inactive”.

`CCOC(=O)c1ncn2c1CN(C)C(=O)c1c(I)cccc1-2`: the Potency entry is “inactive”.

Regarding `CC(=O)[O][Sn]([c]1ccccc1)([c]1ccccc1)[c]1ccccc1`, the Potency result was “inactive”.

As for `ClC(Cl)=C(c1ccc(Cl)cc1)c1ccccc1Cl`, the Potency entry is “inactive”.

With `COc1ccc2c(c1OC)CN1CCc3cc4c(cc3C1C2)OCO4` (stereo not given), the Potency result was “inactive”.

For `CN1C2CCC(C)(C)C1CC(OC(=O)C(O)(c1cccs1)c1cccs1)C2` (stereo not given), the Potency entry is “inactive”.

Take `O=C(Oc1ccc(Br)cc1)N1CCN2CCC1CC2`: the Potency result is “inactive”.

Consider `CN1C[C@@H](NS(=O)(=O)N(C)C)C[C@@H]2c3cccc4c3c(cn4C)C[C@H]21`, for which the Potency entry was “inactive”.

On to `C=CC(=O)OCCN(C)C`, for which the Potency result is “inactive”.

With `CCOc1nc(C(Cl)(Cl)Cl)ns1`, the Potency result is “inactive”.

Take `N#Cc1cc(I)c(O)c(I)c1`: the Potency entry is “inactive”.

Turning to `CCCCCC[N+](=O)[O-]`, the Potency entry is “inactive”.

On to `O=C(O)c1ccc2[nH]cc(CCCCN3CC=C(c4ccccc4)CC3)c2c1`, for which the Potency entry is “inactive”.

`OC(c1ccc(Cl)cc1)(c1ccc(Cl)cc1)c1cccnc1`: the Potency entry was “inactive”.

With `O=S(=O)(O)C(F)(F)C(F)(F)C(F)(F)C(F)(F)F`, the Potency entry is “inactive”.

Regarding `O=C(O)CC(Cl)C(=O)O` (stereo not given), the Potency entry was “inactive”.

Take `C[C@@H]1CC[C@@]2(OC1)O[C@H]1[C@@H](O)[C@H]3[C@@H]4CC[C@H]5C[C@@H](O[C@@H]6O[C@H](CO)[C@H](O[C@@H]7O[C@H](CO)[C@@H](O)[C@H](O[C@@H]8OC[C@@H](O)[C@H](O)[C@H]8O)[C@H]7O[C@@H]7O[C@H](CO)[C@@H](O)[C@H](O[C@@H]8O[C@H](CO)[C@@H](O)[C@H](O)[C@H]8O)[C@H]7O)[C@H](O)[C@H]6O)[C@H](O)C[C@]5(C)[C@H]4CC[C@]3(C)[C@H]1[C@@H]2C`: the Potency entry was “inactive”.

Take `Cc1ccc([N+](=O)[O-])[c]2c1[O][Hg]2`: the Potency entry was “inactive”.

As for `c1ccc2c(c1)[nH]c1cnccc12`, the Potency was 36.4 µM (active).

Take `C[C@@H]1O[C@@H](O[C@@H]2C=C3CC[C@@H]4[C@H](CC[C@]5(C)[C@@H](c6ccc(=O)oc6)CC[C@]45O)[C@@]3(C)CC2)[C@H](O)[C@H](O)[C@H]1O`: the Potency result was “inactive”.

As to `S=C=NCCc1ccccc1`, the Potency result was “inactive”.

With `CCCCCCCCCCCCCCC(Br)C(=O)O` (stereo not given), the Potency entry is “inactive”.

Regarding `CN/C(=N\[N+](=O)[O-])NCC1CCOC1` (stereo not given), the Potency entry was “inactive”.

In the case of `CCC(C)(NC(=O)c1cc(Cl)c(C)c(Cl)c1)C(=O)CCl` (stereo not given), the Potency result was “inactive”.

Regarding `CC(C)(C)OO`, the Potency entry is “inactive”.

As to `ClC1=C(Cl)[C@]2(Cl)[C@H]3[C@H]([C@@H]4C=C[C@H]3C4)[C@@]1(Cl)C2(Cl)Cl`, the Potency result was “inactive”.

For the compound `COc1cc(Cl)c(OC)cc1Cl`, the Potency result is “inactive”.

For `CCCCCOC(=O)c1ccccc1C(=O)OCCCCC`, the Potency result is “inactive”.

As for `CCN(CC)CCOC(=O)C(O)(c1ccccc1)c1ccccc1`, the Potency result was “inactive”.

As to `O=C(Nc1ccccc1)Nc1cnns1`, the Potency entry is “inactive”.

As to `CCC1(c2ccccc2)C(=O)NC(=O)NC1=O`, the Potency entry is “inactive”.
